Results taken from the supplement of paper PMC5407854, “Inhibitor of ppGalNAc-T3-mediated O-glycosylation blocks cancer cell invasiveness and lowers FGF23 levels” (eLife, 2017).
Over roughly 1,700 compounds, “T2 sensor activation Q score (MG/GFP ratio z-score vs DMSO controls)” has its median near 0.3; the highest 2% begin near 1.9. Shown is part of a subset that was picked to be rich in the highest values.

test system: ppGalNAc-T2 sensor; experiment: T2 sensor activation Q score (MG/GFP ratio z-score vs DMSO controls) (SD units); higher = more sensor activation (inhibition of ppGalNAc-T2 glycosylation); conditions: HEK293 sensor cells; 10 µM; 6 h
Procedure: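 Cells were treated with compound at 10 uM for 6 h, then MG/GFP ratio was read by flow cytometry (10,000 cells per well, duplicate wells). Q = (R - R_neg)/SD_neg relative to DMSO vehicle controls; the signal rises when the glycosyltransferase is inhibited.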

| SMILES | T2 sensor activation Q score |
| --- | --- |
| COc1ccc(OC(=O)Nc2ccc([N+](=O)[O-])cc2OC)cc1 | 0.95 |
| CC1(C)c2ccccc2-c2nc3ccccc3cc2C1O (stereo unspecified) | -0.95 |
| Nc1ccccc1C(=O)Nc1ccc(Cl)cc1Cl | 0.45 |
| NC(=O)C1=C(N)c2ccccc2C1c1ccccc1 (stereo unspecified) | 1.4 |
| COc1cc(NC(=O)CCl)ccc(=O)c1 | 0.6 |
| CN(C)c1ccc(/C=C(\C#N)C(=O)c2ccccc2)cc1 | -0.3 |
| CCCCCOc1ccc(N2C(=O)C(C)CNC2=S)cc1 (stereo unspecified) | 0.7 |
| O=C1C=CC(=O)N1c1ccc(I)cc1Cl | -0.45 |
| C1C2CC3C1C3/C2=N\N=C1/C2CC3C(C2)C13 | 0.3 |
| COc1ccccc1/C=C(\C#N)C(=O)O | 1.4 |
| NNC(=O)Cc1cc(=O)[nH][nH]1 | -0.7 |
| Cc1csc(NC(=O)c2ccc(C(=O)Nc3nc(C)cs3)cc2)n1 | 0.5 |
| O=C(Nc1ccc(Nc2ccccc2)cc1)Nc1ccccc1Cl | -1.35 |
| Cn1ncc2c(Nc3ccc([N+](=O)[O-])cc3)nc(Cl)nc21 | -0.5 |
| Oc1ccc2ccccc2c1N=Nc1nccs1 | 0.9 |
| COCC(=O)Oc1cc(-c2ccc(C)cc2C)c(OC(=O)COC)c(-c2ccc(C)cc2C)c1 | 0.9 |

| SMILES | T2 sensor activation Q score |
| --- | --- |
| CCn1c(=O)n(C)c2c(=O)n(C)c(=O)n(C)c21 | -1.1 |
| CCOP(=O)(OCC)/C(C#N)=C/c1ccc([N+](=O)[O-])cc1 | 2.3 |
| CCOC(=O)Nc1ccc2nc(N3CCCCCC3)sc2c1 | 0.95 |
| Nc1n[nH]c(CO)n1 | 1.95 |
| C1COCCN1.O=C(O)C(C=C(Cl)Cl)N1CCOCC1 (stereo unspecified) | 2.65 |
| O=C1Cc2cccc(=O)c(O)c2C(=O)O1 | 0.1 |
| COC(=O)c1cc(C)[nH]c2c(C)cc3nc4ccccc4c3c12 | 0.65 |
| CC(C)=NNc1ncnc2nc[nH]c12 | 1.25 |
| O=C(Nc1ccc(C2=NCCCN2)cc1)Nc1ccc(C2=NCCCN2)cc1 | -0.6 |
| OCc1nnn(-c2ccccc2)c1CO | 0.8 |
| CS/C(=C\c1ccc(C(=O)c2ccc(C)cc2)n1C)[S+](C)[O-] (stereo unspecified) | 5.35 |
| CCOC(=O)c1csc(-c2ccc(COC(=O)c3ccccc3)o2)n1 | -1 |
| O=C(Nc1nc2ccccc2s1)Nc1ccc([N+](=O)[O-])cc1Cl | 0.35 |
| NC(=O)c1ccccc1OCC(=O)Nc1ccc(Cl)c(Cl)c1 | 0.1 |
| S=c1cn[nH]c2ccccc12 | 0.55 |
